# According to the supplement of paper PMC10849652:
# Targets with a hit are over-represented here; the source holds about 7,900 in all. About 0.6% of all pairs of compound and target were hits. A number with no mark means an inactive call.
# Experiments:
# Assay in all cases: log2 fold change, soluble protein after heating vs DMSO (PISA); higher = thermal stabilisation; K562 cells, 10 uM, 30 min; active = over 0.2 and 3.5 SD of the protein, either way, in both replicates (recomputed)
# [1] = compound: CC[C@@H]1C(=O)N(C)c2cnc(Nc3ccc(C(=O)NC4CCN(C)CC4)cc3OC)nc2N1C1CCCC1
# Procedure, shortened: (§1)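 Aliquots of K562 cells (2×10^6 cells/mL) treated with 10 μM compound for 30 min were heated for 3 min over 48°C-58°C. After pooling and extraction in PBS with 0.5% NP-40 at 4°C, soluble protein from a 21,000xg, 90 min spin was quantified by TMTpro 16plex LC-MS/MS with channel sums equalised. Thermal stability is expressed against control samples, from duplicates, as a log2 fold change.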
# volasertib = compound: CC[C@@H]1C(=O)N(C)c2cnc(Nc3ccc(C(=O)N[C@H]4CC[C@H](N5CCN(CC6CC6)CC5)CC4)cc3OC)nc2N1C(C)C [volasertib]
# Procedure, shortened: as §1
# [2] = compound: CC[C@H](C)N1C=C(C2=C(C=C(C=C21)C3=CN=C(C=C3)N4CCNCC4)C(=O)NCC5=C(C=C(NC5=O)C)C)C
# Procedure, shortened: as §1
# epoxomicin = compound: CC[C@H](C)[C@@H](C(=O)N[C@@H]([C@@H](C)O)C(=O)N[C@@H](CC(C)C)C(=O)[C@]1(CO1)C)NC(=O)[C@H]([C@@H](C)CC)N(C)C(=O)C [epoxomicin]
# Procedure, shortened: as §1
# [3] = compound: CCn1c(C(=O)N(C2CC2)C2CC2)cc2c3c(ncn3C)c(Nc3cc(C)n(C)n3)nc21
# Procedure, shortened: as §1
# [4] = compound: CCn1cc(-c2ccnc3[nH]c(-c4cccc(CN(C)C)c4)cc23)c(-c2ccc(NC(=O)N(C)C)cc2)n1
# Procedure, shortened: as §1
# [5] = compound: CN(C)CC(=O)Nc1ccc2[nH]c(=O)c3ccccc3c2c1
# Procedure, shortened: as §1
# rosiglitazone = compound: CN(CCOC1=CC=C(C=C1)C[C@H]2C(=O)NC(=O)S2)C3=CC=CC=N3 (racemic) [rosiglitazone]
# Procedure, shortened: as §1
# [6] = compound: CN1C2=C(C3=C1C(=O)N(N=C3)CC4=CC(=CC=C4)N)SC(=C2)S(=O)C
# Procedure, shortened: as §1
# [7] = compound: CN1CCC(CNc2ccc3ncc(-c4cccc(OC(F)(F)F)c4)n3n2)CC1
# Procedure, shortened: as §1
# saracatinib = compound: CN1CCN(CCOc2cc(OC3CCOCC3)c3c(Nc4c(Cl)ccc5c4OCO5)ncnc3c2)CC1 [saracatinib]
# Procedure, shortened: as §1
# sotrastaurin = compound: CN1CCN(c2nc(C3=C(c4c[nH]c5ccccc45)C(=O)NC3=O)c3ccccc3n2)CC1 [sotrastaurin]
# Procedure, shortened: as §1
# alvocidib = compound: CN1CC[C@H](c2c(O)cc(O)c3c(=O)cc(-c4ccccc4Cl)oc23)[C@H](O)C1 [alvocidib]
# Procedure, shortened: as §1
# Tubastatin A = compound: CN1CCc2c(c3ccccc3n2Cc2ccc(C(=O)NO)cc2)C1 [Tubastatin A]
# Procedure, shortened: as §1
# [8] = compound: CNC(=O)C1=CC=CC=C1NC2=NC(=NC=C2Cl)NC3=C(C=C(C=C3)N4CCOCC4)OC
# Procedure, shortened: as §1
# defactinib = compound: CNC(=O)c1ccc(Nc2ncc(C(F)(F)F)c(NCc3nccnc3N(C)S(C)(=O)=O)n2)cc1 [defactinib]
# Procedure, shortened: as §1
# rucaparib = compound: CNCc1ccc(-c2[nH]c3cc(F)cc4c3c2CCNC4=O)cc1 [rucaparib]
# Procedure, shortened: as §1
# [9] = compound: CNc1nc(-c2ccc3c(N)n[nH]c3c2)cc(N2C[C@@H](C(=O)NC3CCCCC3)CC[C@H]2C)n1
# Procedure, shortened: as §1
# encorafenib = compound: COC(=O)N[C@@H](C)CNc1nccc(-c2cn(C(C)C)nc2-c2cc(Cl)cc(NS(C)(=O)=O)c2F)n1 [encorafenib]
# Procedure, shortened: as §1
# [10] = compound: COC(=O)[C@H](CCSC)NC(=O)C1=C(C=C(C=C1)NC[C@H](CS)N)C2=CC=CC=C2
# Procedure, shortened: as §1
# UniProt Q8NCW6, sequence (Q8NCW6 whole entry, looked up): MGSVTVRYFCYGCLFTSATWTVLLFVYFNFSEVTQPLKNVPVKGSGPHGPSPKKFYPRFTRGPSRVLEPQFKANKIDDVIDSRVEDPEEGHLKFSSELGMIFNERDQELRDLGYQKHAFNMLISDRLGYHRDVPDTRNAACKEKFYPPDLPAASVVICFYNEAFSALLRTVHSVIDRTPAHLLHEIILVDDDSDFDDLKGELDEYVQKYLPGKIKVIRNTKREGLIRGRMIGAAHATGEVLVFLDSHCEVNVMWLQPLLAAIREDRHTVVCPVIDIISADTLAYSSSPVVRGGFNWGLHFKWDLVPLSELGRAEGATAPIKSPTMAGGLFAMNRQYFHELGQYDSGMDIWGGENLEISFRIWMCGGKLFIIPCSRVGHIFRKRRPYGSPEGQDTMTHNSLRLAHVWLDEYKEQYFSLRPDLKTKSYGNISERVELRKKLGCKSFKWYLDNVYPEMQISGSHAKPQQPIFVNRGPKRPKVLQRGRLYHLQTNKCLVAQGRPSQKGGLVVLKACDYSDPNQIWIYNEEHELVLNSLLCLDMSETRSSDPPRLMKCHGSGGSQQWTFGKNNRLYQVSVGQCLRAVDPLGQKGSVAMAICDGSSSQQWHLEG
# UniProt Q06546, sequence (Q06546 whole entry, looked up): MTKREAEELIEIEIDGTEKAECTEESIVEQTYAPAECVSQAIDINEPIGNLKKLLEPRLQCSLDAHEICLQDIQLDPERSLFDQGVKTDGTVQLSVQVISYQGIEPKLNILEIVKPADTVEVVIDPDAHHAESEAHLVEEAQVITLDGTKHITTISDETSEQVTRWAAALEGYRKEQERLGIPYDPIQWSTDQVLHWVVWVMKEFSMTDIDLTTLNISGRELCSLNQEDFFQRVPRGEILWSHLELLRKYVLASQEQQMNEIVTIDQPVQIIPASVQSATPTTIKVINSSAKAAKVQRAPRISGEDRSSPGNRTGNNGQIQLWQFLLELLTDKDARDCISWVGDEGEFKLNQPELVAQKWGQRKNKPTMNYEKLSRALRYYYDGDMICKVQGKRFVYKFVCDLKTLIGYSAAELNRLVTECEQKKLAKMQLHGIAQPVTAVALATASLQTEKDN
# UniProt Q9NRD1, sequence (Q9NRD1 whole entry, looked up): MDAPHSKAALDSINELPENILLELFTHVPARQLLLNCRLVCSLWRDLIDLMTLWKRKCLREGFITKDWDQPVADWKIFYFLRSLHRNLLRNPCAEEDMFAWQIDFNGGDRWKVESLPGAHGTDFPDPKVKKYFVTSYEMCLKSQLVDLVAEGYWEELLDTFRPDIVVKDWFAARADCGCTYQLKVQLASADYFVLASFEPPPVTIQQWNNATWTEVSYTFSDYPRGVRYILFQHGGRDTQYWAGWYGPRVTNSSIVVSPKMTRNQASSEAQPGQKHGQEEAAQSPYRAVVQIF
# UniProt O94925, sequence (O94925 whole entry, looked up): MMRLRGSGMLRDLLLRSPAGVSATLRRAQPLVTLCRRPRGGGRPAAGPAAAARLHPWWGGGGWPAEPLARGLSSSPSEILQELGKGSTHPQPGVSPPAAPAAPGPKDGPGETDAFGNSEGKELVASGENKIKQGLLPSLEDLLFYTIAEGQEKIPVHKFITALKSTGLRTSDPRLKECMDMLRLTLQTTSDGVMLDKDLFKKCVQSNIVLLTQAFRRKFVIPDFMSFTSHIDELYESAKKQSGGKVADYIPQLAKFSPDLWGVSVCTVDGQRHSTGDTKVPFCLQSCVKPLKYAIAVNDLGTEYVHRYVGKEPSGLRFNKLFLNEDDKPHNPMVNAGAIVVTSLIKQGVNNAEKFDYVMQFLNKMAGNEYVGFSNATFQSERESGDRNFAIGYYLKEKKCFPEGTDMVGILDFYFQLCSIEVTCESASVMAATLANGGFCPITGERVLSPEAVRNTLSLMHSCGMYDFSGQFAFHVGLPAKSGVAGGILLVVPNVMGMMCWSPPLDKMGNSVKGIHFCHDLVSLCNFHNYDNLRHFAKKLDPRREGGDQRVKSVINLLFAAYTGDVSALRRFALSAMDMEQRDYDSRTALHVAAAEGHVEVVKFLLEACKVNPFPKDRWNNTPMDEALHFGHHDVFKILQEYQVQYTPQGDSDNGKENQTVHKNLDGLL
# UniProt Q9Y5Q8, sequence (Q9Y5Q8 whole entry, looked up): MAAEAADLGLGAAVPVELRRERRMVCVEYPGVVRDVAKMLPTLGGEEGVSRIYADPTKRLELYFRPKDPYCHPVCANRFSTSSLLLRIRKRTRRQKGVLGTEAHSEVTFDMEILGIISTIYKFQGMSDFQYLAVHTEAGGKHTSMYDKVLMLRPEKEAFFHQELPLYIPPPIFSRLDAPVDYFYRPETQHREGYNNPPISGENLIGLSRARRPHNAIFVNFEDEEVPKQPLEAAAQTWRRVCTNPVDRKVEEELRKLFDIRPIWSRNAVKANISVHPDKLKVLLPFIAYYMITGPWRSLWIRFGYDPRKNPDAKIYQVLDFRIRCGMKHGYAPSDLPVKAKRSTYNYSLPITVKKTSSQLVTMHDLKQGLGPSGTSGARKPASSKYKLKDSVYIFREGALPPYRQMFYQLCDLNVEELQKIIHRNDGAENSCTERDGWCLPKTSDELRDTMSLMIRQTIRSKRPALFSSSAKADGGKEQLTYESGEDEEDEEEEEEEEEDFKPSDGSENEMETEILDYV
# UniProt P49448, sequence (P49448 whole entry, looked up): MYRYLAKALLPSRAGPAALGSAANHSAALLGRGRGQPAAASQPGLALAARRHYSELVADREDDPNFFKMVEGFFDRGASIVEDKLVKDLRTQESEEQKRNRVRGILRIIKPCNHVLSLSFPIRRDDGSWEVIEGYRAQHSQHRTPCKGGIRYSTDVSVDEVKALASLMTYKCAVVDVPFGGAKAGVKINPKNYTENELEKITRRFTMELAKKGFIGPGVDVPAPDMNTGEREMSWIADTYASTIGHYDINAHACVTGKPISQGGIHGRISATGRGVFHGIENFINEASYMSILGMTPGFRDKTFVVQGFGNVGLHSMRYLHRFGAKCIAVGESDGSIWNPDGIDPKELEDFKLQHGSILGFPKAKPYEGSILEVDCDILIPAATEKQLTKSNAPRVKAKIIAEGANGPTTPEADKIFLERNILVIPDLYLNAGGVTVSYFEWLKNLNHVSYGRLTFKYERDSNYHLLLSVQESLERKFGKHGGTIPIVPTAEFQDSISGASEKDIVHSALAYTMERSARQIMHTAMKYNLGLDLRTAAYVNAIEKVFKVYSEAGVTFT
# UniProt P50213, sequence (P50213 whole entry, looked up): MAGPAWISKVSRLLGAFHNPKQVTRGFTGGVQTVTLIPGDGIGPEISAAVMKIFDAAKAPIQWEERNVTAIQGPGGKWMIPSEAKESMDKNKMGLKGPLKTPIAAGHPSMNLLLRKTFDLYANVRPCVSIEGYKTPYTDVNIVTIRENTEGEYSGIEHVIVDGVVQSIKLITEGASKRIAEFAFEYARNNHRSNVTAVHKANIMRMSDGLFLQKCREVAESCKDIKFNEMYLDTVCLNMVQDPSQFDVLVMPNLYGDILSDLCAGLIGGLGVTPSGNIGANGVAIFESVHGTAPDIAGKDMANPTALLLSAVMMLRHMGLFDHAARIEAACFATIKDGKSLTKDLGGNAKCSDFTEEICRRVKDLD
# UniProt Q5JWF2, sequence (Q5JWF2 whole entry, looked up): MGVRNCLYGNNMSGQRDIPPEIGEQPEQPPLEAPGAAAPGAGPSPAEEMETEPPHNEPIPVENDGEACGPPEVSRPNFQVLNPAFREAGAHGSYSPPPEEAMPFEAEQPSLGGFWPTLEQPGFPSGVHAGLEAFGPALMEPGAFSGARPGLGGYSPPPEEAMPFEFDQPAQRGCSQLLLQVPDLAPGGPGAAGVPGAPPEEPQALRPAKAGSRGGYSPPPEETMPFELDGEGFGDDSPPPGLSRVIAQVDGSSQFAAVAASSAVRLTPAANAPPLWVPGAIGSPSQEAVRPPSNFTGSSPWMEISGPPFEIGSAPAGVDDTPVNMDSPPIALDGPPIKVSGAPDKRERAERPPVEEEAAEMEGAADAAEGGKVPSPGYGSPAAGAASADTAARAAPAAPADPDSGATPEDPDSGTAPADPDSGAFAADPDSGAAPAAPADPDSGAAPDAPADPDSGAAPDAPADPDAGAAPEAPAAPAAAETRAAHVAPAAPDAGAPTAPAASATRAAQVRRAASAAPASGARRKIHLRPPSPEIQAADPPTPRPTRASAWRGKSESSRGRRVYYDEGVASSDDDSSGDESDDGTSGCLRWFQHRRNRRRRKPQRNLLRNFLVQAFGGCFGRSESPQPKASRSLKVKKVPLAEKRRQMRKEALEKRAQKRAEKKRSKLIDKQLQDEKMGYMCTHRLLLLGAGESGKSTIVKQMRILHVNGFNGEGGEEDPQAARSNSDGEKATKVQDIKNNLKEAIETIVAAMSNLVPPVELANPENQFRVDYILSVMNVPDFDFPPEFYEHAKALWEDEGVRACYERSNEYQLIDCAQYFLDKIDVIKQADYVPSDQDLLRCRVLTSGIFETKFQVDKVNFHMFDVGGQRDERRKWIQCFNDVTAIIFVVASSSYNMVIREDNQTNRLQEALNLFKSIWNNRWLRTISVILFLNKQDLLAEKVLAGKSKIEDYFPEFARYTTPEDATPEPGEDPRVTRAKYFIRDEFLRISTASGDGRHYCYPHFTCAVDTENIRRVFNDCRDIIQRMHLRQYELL
# UniProt Q02790, sequence (Q02790 whole entry, looked up): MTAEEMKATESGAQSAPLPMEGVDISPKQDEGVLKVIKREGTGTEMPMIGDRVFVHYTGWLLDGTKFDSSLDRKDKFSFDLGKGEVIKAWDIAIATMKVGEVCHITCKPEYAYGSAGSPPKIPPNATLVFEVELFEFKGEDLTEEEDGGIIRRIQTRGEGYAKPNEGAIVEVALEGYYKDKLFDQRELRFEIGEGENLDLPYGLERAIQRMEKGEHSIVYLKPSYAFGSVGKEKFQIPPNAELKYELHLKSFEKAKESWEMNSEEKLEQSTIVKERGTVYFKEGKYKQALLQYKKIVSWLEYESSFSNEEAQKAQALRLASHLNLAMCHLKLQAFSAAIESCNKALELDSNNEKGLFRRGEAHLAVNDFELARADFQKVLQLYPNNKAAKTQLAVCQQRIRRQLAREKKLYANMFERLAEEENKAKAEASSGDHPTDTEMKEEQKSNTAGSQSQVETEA
Target,log2 fold change [1],log2 fold change (volasertib),log2 fold change [2],log2 fold change (epoxomicin),log2 fold change [3],log2 fold change [4],log2 fold change [5],log2 fold change (rosiglitazone),log2 fold change [6],log2 fold change [7],log2 fold change (saracatinib),log2 fold change (sotrastaurin),log2 fold change (alvocidib),log2 fold change (Tubastatin A),log2 fold change [8],log2 fold change (defactinib),log2 fold change (rucaparib),log2 fold change [9],log2 fold change (encorafenib),log2 fold change [10]
GEMIN6 (UniProt Q8WXD5),0.109,0.148,-0.052,0.093,-0.017,-0.019,-0.039,0.071,-0.087,-0.048,0.063,0.002,-0.028,0.072,0.013,-0.061,0.069,-0.028,-0.04,-0.112
HPCAL1 (UniProt P37235),-0.076,-0.065,-0.028,0.048,0.003,0.039,0.019,0.005,-0.029,-0.032,0.011,0.017,-0.004,-0.085,0.048,-0.008,0.013,-0.107,-0.014,-0.025
GEMIN5 (UniProt Q8TEQ6),-0.122,-0.438 (active),0.034,-0.014,-0.007,0.042,0.015,0.046,0.019,-0.094,-0.014,-0.035,-0.192,-0.053,-0.02,-0.216 (active),0.026,0.025,0.061,-0.019
GTF3C5 isoform 3 (UniProt Q9Y5Q8),-0.188,-0.157,0.213,-0.011,0.029,-0.034,0.078,0.017,-0.025,0.03,0.024,-0.148,0.036,0.068,-0.02,-0.069,-0.173,0.056,0.085,-0.021
GLS isoform 3 (UniProt O94925),-0.172,-0.699 (active),0.126,0.152,-0.017,-0.055,0.069,0.046,-0.039,-0.364,-0.025,-0.027,-0.246,0.14,-0.025,-0.139,-0.045,-0.063,0.039,0
GSK3B isoform 2 (UniProt P49841),0.013,-0.027,-0.002,0.058,-0.032,-0.1,-0.001,0.036,-0.004,0.004,0.012,0.2,0.052,-0.007,0.001,-0.015,0.059,-0.019,-0.003,0.03
FLNA (UniProt P21333),-0.121,-0.375 (active),0.078,0.063,-0.074,-0.004,0.029,0.019,0.052,-0.12,-0.076,-0.161,-0.017,0.052,0.106,-0.042,0.1,0.017,0.089,-0.053
GLUD2 (UniProt P49448),0.13,0.252,0.068,-0.07,0.034,-0.219,0.021,0.002,-0.022,0.071,0.305 (active),0.056,-0.017,-0.016,0.051,0.008,0.003,0.178,-0.117,-0.042
HADHA (UniProt P40939),0.03,0.469,0.107,0.055,0.231,-0.233,0.023,-0.019,-0.053,-0.334,-0.102,0.032,-0.238,0.05,0.044,-0.19,0.177,0.595 (active),-0.024,-0.191
IDH3A (UniProt P50213),-0.031,-0.01,0.004,0.063,0,-0.027,0,0.008,-0.064,0.033,-0.004,0.008,-0.056,-0.058,-0.026,-0.023,-0.031,-0.026,-0.01,0.002
FDFT1 (UniProt P37268),-0.067,-0.151,-0.01,0.06,-0.017,-0.06,0.003,-0.024,-0.059,0.067,0.071,0.604 (active),-0.033,0.012,-0.002,-0.02,0.004,-0.072,-0.032,-0.028
GABPA (UniProt Q06546),-0.017,-0.304 (active),0.079,0.007,-0.083,-0.07,0.037,0.076,-0.026,-0.174,-0.065,-0.086,-0.134,0.087,-0.063,-0.064,-0.015,0.018,0.019,0.011
FKBP4 (UniProt Q02790),-0.066,-0.136,0.07,0.033,-0.01,-0.051,0.019,0.042,-0.04,-0.119,-0.048,-0.022,-0.092,-0.009,0.032,-0.055,0.016,0.05,0.026,-0.036
GALNT11 (UniProt Q8NCW6),0.057,-0.223 (active),0.014,-0.002,-0.038,0.015,-0.079,0.176,0.013,-0.009,-0.025,-0.024,0,0.028,0.033,-0.187,-0.047,0.01,-0.064,-0.055
FBXO6 (UniProt Q9NRD1),0.683 (active),0.696 (active),0.096,-0.029,-0.037,-0.038,0.036,0.006,0.005,0.366 (active),0.042,-0.085,-0.092,-0.016,0.031,-0.038,-0.064,0.011,0.033,-0.099
GNAS (UniProt Q5JWF2),0.125,0.164,0.032,0.011,0.016,0,-0.02,0.006,-0.03,0.057,-0.023,0.036,0.025,0.011,-0.004,0.012,0.029,0.069,0.021,-0.041
